Source: the antibiotic and cytotoxicity screens of Wong et al. (2023)
The campaign covered roughly 39,000 compounds. About 1,500 (3.8%) were called active. This is one part of a sample in which actives are shown more often than they occur.

system: HSkMC (human skeletal muscle cells); experiment: cytotoxicity call (relative viability < 0.9); details: 10 µM

| SMILES | cytotoxicity call |
| --- | --- |
| COc1ccc2c3c(n(c2c1)C)[C@H](CO)N(C[C@]13CCN(CC1)C(=O)CN(C)C)S(=O)(=O)C | inactive |
| COc1ccc(COC[C@@]23Oc4ccccc4[C@@H](NC(=S)N2C)[C@@H]3CO[Si](C)(C)C(C)(C)C)cc1 | inactive |
| O=C(C[C@H]1CC[C@H]2[C@@H](COC[C@@H](O)CN2C(=O)c2ccccc2F)O1)N1CCN(c2ccccc2)CC1 | inactive |
| C[C@@H]1CN([C@H](C)CO)S(=O)(=O)c2ccc(C#CC3CC3)cc2O[C@H]1CN(C)Cc1ccc(F)cc1 | active |
| C[C@H]1CN([C@@H](C)CO)C(=O)c2cccc(NC(=O)Nc3cccc4ccccc34)c2O[C@H]1CN(C)Cc1ccc(Oc2ccccc2)cc1 | inactive |
| C[C@H]1CN([C@@H](C)CO)C(=O)Cc2cc(NC(=O)Nc3ccc(C(F)(F)F)cc3)ccc2O[C@H]1CN(C)Cc1ccc(C(=O)O)cc1 | inactive |
| Cc1ccc(S(=O)(=O)Nc2ccc3c(c2)CC(=O)N([C@@H](C)CO)C[C@@H](C)[C@H](CN(C)Cc2ccc(Oc4ccccc4)cc2)O3)cc1 | inactive |
| CCCNC(=O)c1cc2c(c(-c3cccc(-c4cc5ccccc5o4)c3)n1)[C@H](CCO)N(C(=O)NC(C)C)C2 | inactive |
| C[C@@H]1CN([C@H](C)CO)C(=O)c2cc(NS(=O)(=O)c3ccc(Cl)cc3)ccc2O[C@@H](C)CCCCO[C@H]1CN(C)Cc1ccc(Cl)c(Cl)c1 | active |
| CC1(C)CCC(c2ccc(Cl)cc2)=C(CN2CCN(c3ccc(C(=O)NS(=O)(=O)c4ccc(N[C@H](CCN5CCOCC5)CSc5ccccc5)c(S(=O)(=O)C(F)(F)F)c4)cc3)CC2)C1 | active |
| NC(=O)c1c(Cl)ncc2c1NCC2 | inactive |
| C[C@@H]1CN([C@@H](C)CO)C(=O)c2cc(NC(=O)C3CCCCC3)ccc2O[C@@H]1CN(C)Cc1ccc(C(F)(F)F)cc1 | inactive |
| COc1ccc(CN(C)C[C@H]2Oc3ccc(NC(=O)CCN4CCOCC4)cc3C(=O)N([C@H](C)CO)C[C@H]2C)cc1 | inactive |
| C[C@@H]1CN([C@@H](C)CO)C(=O)Cc2cc(NC(=O)Nc3ccccc3)ccc2O[C@H]1CN(C)Cc1ccc(-c2ccccc2)cc1 | inactive |
| COc1ccc(S(=O)(=O)N(C)C[C@H]2Oc3ccc(NS(=O)(=O)c4cn(C)cn4)cc3CC(=O)N([C@@H](C)CO)C[C@@H]2C)cc1 | inactive |
| C[C@H](CO)N1C[C@H](C)[C@@H](CN(C)S(=O)(=O)c2cn(C)cn2)Oc2ccc(NS(=O)(=O)c3ccc(Cl)cc3)cc2CC1=O | inactive |
| C[C@H](CO)N1C[C@H](C)[C@H](CN(C)Cc2ccc(C(F)(F)F)cc2)Oc2ccc(NC(=O)C3CCCCC3)cc2C1=O | inactive |
| C[C@@H]1CN([C@H](C)CO)C(=O)c2cc(NC(=O)Nc3ccccc3)ccc2O[C@H]1CN(C)Cc1ccc(Cl)c(Cl)c1 | inactive |
| C[C@H]1CN([C@@H](C)CO)C(=O)c2cccc(NS(=O)(=O)c3cn(C)cn3)c2O[C@H]1CN(C)S(=O)(=O)c1ccc(F)cc1 | inactive |
| O=C(CCCCCNC(=O)OCc1ccc(CN(C(=O)Nc2ccccc2)[C@@H](Cc2ccccc2)Cn2cc(-c3ccccn3)nn2)cc1)NO | inactive |
| C[C@H]1CN([C@@H](C)CO)C(=O)Cc2cc(NC(=O)Nc3ccc4c(c3)OCO4)ccc2O[C@H]1CN(C)Cc1ccc(C(F)(F)F)cc1 | inactive |
| Nc1ccc2c(c1)nc(CO)n2CCO | inactive |

| SMILES | cytotoxicity call |
| --- | --- |
| COCC(=O)N(C)C[C@@H]1Oc2cc(C#Cc3ccccc3)ccc2S(=O)(=O)N([C@H](C)CO)C[C@H]1C | inactive |
| C[C@H](CO)N1C[C@H](C)[C@H](CN(C)Cc2ccc(Cl)c(Cl)c2)Oc2c(NC(=O)Nc3ccc(F)cc3)cccc2C1=O | inactive |
| c1cnc2c(SCc3nc4ccccc4s3)cccc2c1 | active |
| C[C@@H]1CCCCO[C@H](CN(C)Cc2ccc3c(c2)OCO3)[C@@H](C)CN([C@@H](C)CO)C(=O)c2cc(NC(=O)Nc3cccc4ccccc34)ccc2O1 | inactive |
| C[C@@H]1CCCCO[C@H](CN(C)C(=O)Nc2ccc(C(F)(F)F)cc2)[C@@H](C)CN([C@@H](C)CO)C(=O)c2cc(NS(=O)(=O)c3ccc(Cl)cc3)ccc2O1 | active |
| C[C@@H]1CN([C@@H](C)CO)C(=O)c2cccc(NC(=O)Nc3cccc4ccccc34)c2O[C@H]1CN(C)C(=O)Nc1ccc(C(F)(F)F)cc1 | active |
| COc1ccc([Si](C)(C)[C@@H]2[C@@H](CCn3cc(CCO)nn3)O[C@]3(C(=O)N(Cc4ccc(N5C(=O)c6cccc7cccc5c67)cc4)c4ccccc43)[C@H]2C)cc1 | active |
| C[C@@H]1CN([C@H](C)CO)C(=O)Cc2cc(NS(=O)(=O)c3ccc(F)cc3)ccc2O[C@@H]1CN(C)Cc1ccc(Cl)c(Cl)c1 | active |
| Cc1ccc(S(=O)(=O)Nc2ccc3c(c2)C(=O)N([C@H](C)CO)C[C@@H](C)[C@@H](CN(C)Cc2ccc(Oc4ccccc4)cc2)O3)cc1 | active |
| Cc1ccc(S(=O)(=O)N(C)C[C@@H]2Oc3ccc(NS(=O)(=O)c4cccs4)cc3CC(=O)N([C@@H](C)CO)C[C@@H]2C)cc1 | inactive |
| C[C@@H]1CCCCO[C@@H](CN(C)Cc2ccc3c(c2)OCO3)[C@H](C)CN([C@@H](C)CO)C(=O)c2cc(NC(=O)Nc3ccc(C(F)(F)F)cc3)ccc2O1 | active |
| C[C@@H]1CCCCO[C@H](CN(C)C(=O)Nc2ccc(C(F)(F)F)cc2)[C@H](C)CN([C@H](C)CO)C(=O)c2cc(NS(=O)(=O)c3ccc(Cl)cc3)ccc2O1 | inactive |
| COc1ccc2c3c(n(c2c1)C)[C@H](CO)N(Cc1ccccc1F)C[C@]13CN(C1)C(=O)C1CCOCC1 | inactive |
| COc1ccccc1CNC(=O)C[C@@H]1C[C@H]2c3cc(NC(=O)c4ccc5c(c4)OCO5)ccc3O[C@H]2[C@@H](CO)O1 | inactive |
| C[C@@H]1CCCCO[C@H](CN(C)C(=O)Nc2cccc3ccccc23)[C@@H](C)CN([C@H](C)CO)C(=O)c2cc(NC(=O)CCC(F)(F)F)ccc2O1 | inactive |
| CC(C)NC(=O)N1Cc2cc(C(=O)NC3Cc4ccccc4C3)nc(-c3cccc(-c4cccnc4)c3)c2[C@@H]1CCO | active |
| COc1ccccc1CNC(=O)C[C@H]1C[C@@H]2c3cc(NC(=O)NC4CCCC4)ccc3O[C@@H]2[C@@H](CO)O1 | inactive |
| C[C@H](CO)N1C[C@H](C)[C@@H](CN(C)Cc2ccc(C(F)(F)F)cc2)Oc2c(NC(=O)Nc3ccc(C(F)(F)F)cc3)cccc2C1=O | inactive |
| COc1ccc(C#Cc2cnc3c(c2)C(=O)N([C@@H](C)CO)C[C@@H](C)[C@H](CN(C)C(=O)CN(C)C)O3)cc1 | inactive |
| C[C@@H]1CCCCO[C@@H](CN(C)C(=O)NC2CCCCC2)[C@H](C)CN([C@@H](C)CO)C(=O)c2cc(NS(=O)(=O)c3ccc(F)cc3)ccc2O1 | inactive |
| C[C@H](CO)N1C[C@H](C)[C@H](CN(C)Cc2ccc(Cl)c(Cl)c2)Oc2c(NC(=O)Nc3ccc(C(F)(F)F)cc3)cccc2C1=O | inactive |
| C[C@@H]1CN([C@@H](C)CO)C(=O)Cc2cc(NC(=O)Nc3ccc(F)cc3)ccc2O[C@@H]1CN(C)Cc1ccc(-c2ccccc2)cc1 | inactive |

| SMILES | cytotoxicity call |
| --- | --- |
| C[C@@H]1CN([C@H](C)CO)C(=O)Cc2cc(NS(=O)(=O)c3ccccc3)ccc2O[C@@H]1CN(C)Cc1ccc(-c2ccccc2)cc1 | inactive |
| C[C@@H]1CN([C@@H](C)CO)C(=O)c2cc(NC(=O)Nc3ccc(F)cc3)ccc2O[C@H]1CN(C)Cc1ccc(Oc2ccccc2)cc1 | inactive |
| C[C@@H]1CN([C@@H](C)CO)C(=O)Cc2cc(NC(=O)Nc3ccc(F)cc3)ccc2O[C@H]1CN(C)Cc1ccc(C(F)(F)F)cc1 | inactive |
| C[C@H](CO)N1C[C@H](C)[C@H](CN(C)Cc2ccc(C(F)(F)F)cc2)Oc2ccc(NC(=O)CCCCCC(=O)Nc3ccccc3N)cc2CC1=O | inactive |
| CC(C)NC(=O)N(C)C[C@H]1Oc2cc(C#Cc3cccc(F)c3)ccc2S(=O)(=O)N([C@@H](C)CO)C[C@@H]1C | inactive |
| C[C@@H]1CN([C@@H](C)CO)C(=O)c2cccc(NC(=O)Nc3ccc(F)cc3)c2O[C@H]1CN(C)Cc1ccc(Cl)c(Cl)c1 | inactive |
| CCCC#Cc1cnc2c(c1)C(=O)N([C@H](C)CO)C[C@H](C)[C@@H](CN(C)C(=O)c1ccc3c(c1)OCO3)O2 | inactive |
| Cn1nc(Cn2ccnc2)c2c1CN(CCO)C2 | inactive |
| C[C@@H]1CN([C@@H](C)CO)C(=O)c2cc(NC(=O)Nc3ccc(F)cc3)ccc2O[C@@H]1CN(C)Cc1ccc(-c2ccccc2)cc1 | active |
| Cc1csc(-c2nnc(Nc3ccc(Oc4ncccc4-c4ccnc(N)n4)cc3)c3ccccc23)c1 | active |
| COc1ccc(CN(C)C[C@H]2OCCCC[C@H](C)Oc3ccc(NC(=O)Nc4ccc(C(F)(F)F)cc4)cc3C(=O)N([C@H](C)CO)C[C@H]2C)cc1 | active |
| C[C@@H]1CN([C@H](C)CO)C(=O)Cc2cc(NC(=O)Nc3ccc(C(F)(F)F)cc3)ccc2O[C@@H]1CN(C)C(=O)Nc1ccc(F)cc1 | inactive |
| O=C(Nc1cc(Cl)ccc1Cl)c1cc(Br)ccc1NS(=O)(=O)c1ccc(Cl)c([N+](=O)[O-])c1 | inactive |
| C[C@H]1CN([C@@H](C)CO)C(=O)c2cc(NC(=O)Nc3ccc(C(F)(F)F)cc3)ccc2O[C@H]1CN(C)Cc1ccc(Cl)c(Cl)c1 | active |
| Cc1noc(C)c1NC(=O)Nc1ccc2c(c1)C(=O)N([C@@H](C)CO)C[C@H](C)[C@H](CN(C)Cc1ccc(Cl)c(Cl)c1)OCCCC[C@@H](C)O2 | inactive |
| COc1ccccc1-c1cnc2c(c1)C(=O)N([C@@H](C)CO)C[C@H](C)[C@H](CN(C)C(=O)c1cccnc1)O2 | inactive |
| Cc1ccc(S(=O)(=O)N2C[C@H](O)COC[C@H]3O[C@@H](CC(=O)N[C@@H]4CCN(Cc5ccccc5)C4)CC[C@@H]32)cc1 | inactive |
| Cc1noc(C)c1S(=O)(=O)N(C)C[C@H]1OCCCC[C@@H](C)Oc2ccc(NC(=O)Nc3ccccc3)cc2C(=O)N([C@H](C)CO)C[C@@H]1C | inactive |
| Cc1noc(C)c1S(=O)(=O)N(C)C[C@@H]1Oc2ccc(NC(=O)C3CC3)cc2CC(=O)N([C@@H](C)CO)C[C@H]1C | inactive |
| C[C@H]1CN([C@@H](C)CO)C(=O)Cc2cc(NC(=O)C3CCCCC3)ccc2O[C@H]1CN(C)C(=O)Nc1ccc(C(F)(F)F)cc1 | inactive |
